This note sets out measurements from PubChem BioAssay AID651965 (National Center for Advancing Translational Sciences (NCATS), 2013).

Molecules are shown by their SMILES. Hit rate of the full screen: of about 340,000 compounds, about 6,400 (1.9%) were called active. Roughly 4% stayed inconclusive and do not appear here. For the sample, actives were picked, then their nearest neighbours and some compounds at random. Values without a mark were called inactive. The call rests on the fitted dose curve; in most records, active means well fitted falling curve with a large enough effect; inconclusive means small, poorly fitted or top-dose-only effect; inactive means no such curve, though single readings can be large or run the other way.
Potency means the concentration at half of the fitted maximal effect.

Chain of ATP-dependent Clp protease proteolytic subunit (Bacillus subtilis (strain 168)) (P80244 whole entry, looked up): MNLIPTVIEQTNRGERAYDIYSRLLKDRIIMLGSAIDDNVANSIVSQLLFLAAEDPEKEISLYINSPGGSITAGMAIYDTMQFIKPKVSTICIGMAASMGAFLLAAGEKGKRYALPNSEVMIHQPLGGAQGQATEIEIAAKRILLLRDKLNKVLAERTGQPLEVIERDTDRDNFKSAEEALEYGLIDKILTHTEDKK

In this assay the target is ATP-dependent Clp protease proteolytic subunit (Bacillus subtilis (strain 168)) (UniProt P80244). Put plainly: qHTS Assay for Activators of ClpP. Further: the source files actives as falling curves though it sought activators and does not explain the sign; nearly all actives have a fitted effect of over 65% in size. The settings on record: purified B. subtilis ClpP, FRET peptide cleavage, 20 min; series mostly up to 57.5 µM; activity change, negative = active: at the top concentration. A digest of the protocol:
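Buffer: 100 mM Tris/HCl pH8, 100 mM KCl, 0.05% low protease BSA, 2.5% glycerol, 0.01% Tween-20. ClpP 10 microg/mL final; 20 min RT; delta FRET normalized to ADEP and DMSO controls.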
As to `O=c1[nH]c2ccccc2n1C1CCN(CCOc2ccccc2)CC1`, the “activity change, negative = active” value was 1.5%. The same measure, in the same setting: with `Cc1ccc(-c2nc3ccccn3c2Nc2ccc(F)cc2)o1` the figure was 3.8%; with `O=C(O)c1ccccc1-c1ccccc1C(=O)NCCc1ccccc1`, 0.88%; with `O=C(Nc1ccc2c(c1)OCCO2)C1CCCC1`, 2.15%. Consider `CCOC(=O)c1ccc(NC(=O)CNC(=O)c2ccco2)cc1`, for which the “activity change, negative = active” value was -5.64%. Take `CCCCCC(=O)N1CCN(S(=O)(=O)c2ccc3c(c2)OCCCO3)CC1`: the Potency is 28.2 µM (active).

In the case of `CC(=O)Nc1cccc(-c2cc(NC(C)=O)c3ncc(-c4ccccc4)n3c2)c1`, the “activity change, negative = active” value was 5.02%. The same measure, in the same setting: with `Cc1ccccc1NC(=O)c1ccc(COc2ccc3c(C)cc(=O)oc3c2)cc1` the figure was -26%. For `CC1=C(C(=O)Nc2cccc(C(=O)NCC(C)c3ccccc3)c2)SCCO1` (centres undefined), the “activity change, negative = active” value is 0.0606%.

Regarding `CCCNC(=O)C1(C)CCCN(Cc2cccc(C(F)(F)F)c2)C1` (centres undefined), the “activity change, negative = active” value was 2.87%. Regarding `COc1ccc(C2=Nc3cc(C)ccc3OC2)cc1`, the Potency is 28.2 µM (active). On to `CN(C(=O)COC(=O)Cc1ccccc1[N+](=O)[O-])C1CCS(=O)(=O)C1` (centres undefined), for which the “activity change, negative = active” value was -1.32%.

As for `Cc1occc1C(=O)Nc1nnc(C2CCCCC2)s1`, the “activity change, negative = active” value is 1.56%. Same read-out and setting: the result for `CCOc1ccccc1NC(=O)Cn1nnc(C(=O)NCc2cccs2)c1N` reads -0.11%; that for `COc1cccc(CNC(=O)c2ccc3c(c2)sc2nc(-c4cccc(OC)c4)cn23)c1`, 4.44%; that for `COc1ccc(S(=O)(=O)N[C@@H]2C=C[C@@H](CC(=O)N3CCc4ccccc4C3)O[C@@H]2CO)cc1`, 0.958%. Same read-out and setting: with `Cc1cccc(-c2cnc(C(O)c3cc(C)cc(C)c3)[nH]2)c1` (centres undefined) the figure was -1.64%.

`CN1CCc2c(sc3c2c(NCc2ccco2)nc2nnnn23)C1`: the Potency is 17.8 µM (active).

As to `O=C(Cc1ccc(Cl)cc1)Nc1ccc2nn(-c3ccc(Cl)cc3)nc2c1`, the “activity change, negative = active” value was -8.87%. As for `CCOC(=O)N1CCN(CCC(=O)Nc2cc(OC)ccc2OC)CC1`, the “activity change, negative = active” value was -4.91%. Take `CCN(CC)c1nn2c(=O)c(C(=O)NCCc3ccccc3)cnc2s1`: the Potency was 28.2 µM (active). `CCn1c2ccccc2c2cc(NC(=O)COC(=O)c3cc(S(=O)(=O)N4CCCCC4)ccc3Cl)ccc21`: the Potency was 10 µM (active). As for `Cc1cccc(CN2CCN(C3CN(Cc4ccccc4)S(=O)(=O)C3)CC2)c1` (centres undefined), the “activity change, negative = active” value was 1.14%.

As to `CN1C(=O)c2ccc(NC(=O)c3c(F)c(F)c(F)c(F)c3F)cc2C1=O`, the Potency was 31.6 µM (active).

As to `O=C(CSc1nc2c(cnn2-c2ccc(F)cc2)c(=O)[nH]1)N1CCCCCC1`, the “activity change, negative = active” value is -2.99%. With `COc1ccc(CCNC(=O)c2ccc3c(c2)nc(C)n3-c2ccc(Br)cc2)cc1OC`, the “activity change, negative = active” value was -1.76%. `CCOc1ccc(C(=O)NC2CCN(S(=O)(=O)CC)CC2)cc1`: the “activity change, negative = active” value was -3.07%.

Regarding `CC(=O)Nc1cc(C(=O)NCc2ccc(F)cc2)ccc1Sc1ccc(F)cc1`, the “activity change, negative = active” value is 0.223%. On the same count and under the same terms, the result for `COc1ccc(OCCCCN2CCC(C)CC2)cc1` reads -0.0749%; that for `CCC(=O)Nc1ccc(C)cc1-c1nc2ccccc2n(Cc2ccccc2)c1=O`, 0.727%; that for `O=C(NCc1ccc(Cl)cc1)c1cc(=O)nc2sc(-c3ccccc3)nn12`, -10.5%.

For `CC(=O)C1=C(O)C(=O)N(c2ccc(S(N)(=O)=O)cc2)C1c1ccccc1F` (centres undefined), the Potency was 25.1 µM (active). `CCOC(=O)c1cc(=O)c2ccc(OCc3ccccc3)cc2o1`: the “activity change, negative = active” value is -0.5%. Same read-out and setting: with `O=C1COc2ccc(-c3csc(-c4ccc(Cl)cc4)n3)cc2N1` the figure was 3.36%.

With `COc1cccc(NC(=O)CN2CCN(CC(=O)Nc3ccccc3Cl)CC2)c1`, the “activity change, negative = active” value was 2.3%. In the case of `COc1ccc(C(=O)NC(C)CCc2ccccc2)c(OC)c1` (centres undefined), the “activity change, negative = active” value was 0.198%. For the compound `Cc1ccc(-c2ccc(CN3C(C(C)C)C(=O)N(Cc4cn(CCC5OCCO5)nn4)CCS3(=O)=O)cc2)cc1` (centres undefined), the “activity change, negative = active” value was -0.425%. Same read-out and setting: the result for `CCn1c(C)cc(=O)cc1-c1ccc(Cl)cc1` reads 0.84%; that for `CS(=O)c1ccc(/C=C2\C=Cc3ccccc32)cc1` (centres undefined), 2.41%; that for `CCCc1ccc(S(=O)(=O)N2CCN(C(=O)c3cc(C)on3)CC2)cc1`, -10.5%.

As for `COc1ccc(CCNC(=O)CSc2nc(-c3ccc(OC)c(OC)c3)ccc2C#N)cc1`, the Potency is 17.8 µM (active). For the compound `Cc1cc2nc(-c3ccc(F)cc3)c(Cc3ccsc3)n2c(C)c1Br`, the “activity change, negative = active” value is -3.99%. As to `COc1ccc(-n2c(-c3ccc(Cl)cc3)n[nH]c2=S)c(OC)c1`, the “activity change, negative = active” value was -16.5%.

Consider `Cc1nn(CC(=O)N2CCN(c3cccc(C(F)(F)F)c3)CC2)c(=O)c2cc3sccc3n12`, for which the “activity change, negative = active” value was -1.4%. Still for that read-out and setting: with `CC(C)C[C@H]1CNC(=S)N1C[C@H]1CCCN1C[C@H](Cc1ccc(O)cc1)N1C[C@H](Cc2ccc(O)cc2)N(CC2CCCCC2)C1=S` the figure was 1.83%. With `CCOC(=O)c1cc2cc(C)ccc2[nH]1`, the Potency was 14.1 µM (active). As to `COc1ccc(OCCCn2c(C)nc3cc(C)c(C)cc32)cc1`, the “activity change, negative = active” value was 1%.

With `COc1ccc(CCNC(=O)c2c(C)nn(-c3ccccc3)c2Cl)cc1`, the “activity change, negative = active” value is -2.39%. The same measure, in the same setting: with `CCN1CCN(c2ccc(/C=C/c3ccnc4ccccc34)cc2)CC1` the figure was -1.67%.
